Assay outcomes as filed in PubChem.
Only some compounds are listed: those with a hit (about 12% of all), similar ones and a draw of the others.
Sfp inh – qHTS Assay for Inhibitors of Bacillus subtilis Sfp phosphopantetheinyl transferase (PPTase); Biochemical Sfp PPTase activity, qHTS; 4'-phosphopantetheinyl transferase ffp (Bacillus subtilis), Q9F4F7; hit rate 3.5% among 310,000; Potency, µM, for the others: largest response in the series, negative = inhibition, hits mostly inhibitors;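 note: the enzyme is Sfp with the accession as filed and its product quenches rhodamine fluorescence; 0% = enzyme reaction without inhibitor and -100% = no enzyme wells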
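Fluorescence-quenching assay with 15 nM Sfp, 5 uM rhodamine-CoA and 12.5 uM BHQ-2-labelled ybbR peptide in pH 7.6 Hepes/MgCl2 buffer. Enzyme was pre-incubated with compound for 15 min at room temperature. Rate was taken from the 30-min fluorescence change (525/598 nm).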
HP1b binding inh – HTS for Inhibitors of HP1-beta Chromodomain Interactions with Methylated Histone Tails; AID 540317, 2011; AlphaScreen HP1-beta / biotin-H3K9me3 peptide binding; Potency, µM (top dose mostly 114 µM), for the others: at the top dose activity change, negative = inhibition, most hits filed as inhibitors; hit rate 0.56% among 390,000; note: nearly all actives have a fitted effect of over 70% in size
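HP1-beta protein (50 nM final) preincubated 30 min at room temperature with biotinylated H3(1-18)K9me3 peptide (50 nM) in PBS pH 7.4, 0.01% Tween-20, then compound added for 30 min. AlphaScreen streptavidin donor/nickel chelate acceptor beads (10 ug/mL final), 30 min dark, luminescence read.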
L3MBTL1 block – qHTS Assay for the Inhibitors of L3MBTL1 | Lethal(3)malignant brain tumor-like protein 1 (Homo sapiens), Q9Y468 | AlphaScreen L3MBTL1–H3K9me1 peptide binding | Potency, µM (titrated, usually from 57.1 µM), inactives show at the top dose activity, negative = inhibition, hits mostly inhibitors | hit rate 0.66% among 230,000 | AID 485360, 2010; note: % is set by controls: 0 for no effect and ±100 for the full control effect; nearly all actives have a fitted effect of over 60% in size
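L3MBTL1 (50 nM) pre-complexed 30 min with biotinylated H3(1-15)K9me1 peptide (75 nM), then compounds added for 30 min at room temperature; AlphaScreen streptavidin donor/nickel chelate acceptor beads (10 ug/mL final) read after 30 min dark incubation.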
JMJD2A Tudor – qHTS Assay for Inhibitors of JMJD2A-Tudor Domain | hit rate 4.4% among 390,000 | AlphaScreen JMJD2A-Tudor / H3K4me3 peptide binding | AID 504339, 2011 | Potency, µM (doses to about 114 µM), inactives show top-dose activity change, negative = inhibition, usual class: inhibitors | Lysine-specific demethylase 4A (Homo sapiens), O75164; note: % is set by controls: 0 for no effect and ±100 for the full control effect; nearly all actives have a fitted effect of over 50% in size
BAZ2B inh – qHTS Assay for Inhibitors of BAZ2B | Bromodomain adjacent to zinc finger domain protein 2B (Homo sapiens), Q9UIF8 | AlphaScreen BAZ2B-H3K14Ac peptide displacement | hit rate 4.4% among 360,000 | Potency, µM (doses to about 114 µM), inactives show at the top dose activity change, negative = inhibition, hits mostly inhibitors; note: % is set by controls: 0 for no effect and ±100 for the full control effect; nearly all actives have a fitted effect of over 60% in size
Target sequence (Q9UIF8 whole entry, looked up, the tested form may be a part): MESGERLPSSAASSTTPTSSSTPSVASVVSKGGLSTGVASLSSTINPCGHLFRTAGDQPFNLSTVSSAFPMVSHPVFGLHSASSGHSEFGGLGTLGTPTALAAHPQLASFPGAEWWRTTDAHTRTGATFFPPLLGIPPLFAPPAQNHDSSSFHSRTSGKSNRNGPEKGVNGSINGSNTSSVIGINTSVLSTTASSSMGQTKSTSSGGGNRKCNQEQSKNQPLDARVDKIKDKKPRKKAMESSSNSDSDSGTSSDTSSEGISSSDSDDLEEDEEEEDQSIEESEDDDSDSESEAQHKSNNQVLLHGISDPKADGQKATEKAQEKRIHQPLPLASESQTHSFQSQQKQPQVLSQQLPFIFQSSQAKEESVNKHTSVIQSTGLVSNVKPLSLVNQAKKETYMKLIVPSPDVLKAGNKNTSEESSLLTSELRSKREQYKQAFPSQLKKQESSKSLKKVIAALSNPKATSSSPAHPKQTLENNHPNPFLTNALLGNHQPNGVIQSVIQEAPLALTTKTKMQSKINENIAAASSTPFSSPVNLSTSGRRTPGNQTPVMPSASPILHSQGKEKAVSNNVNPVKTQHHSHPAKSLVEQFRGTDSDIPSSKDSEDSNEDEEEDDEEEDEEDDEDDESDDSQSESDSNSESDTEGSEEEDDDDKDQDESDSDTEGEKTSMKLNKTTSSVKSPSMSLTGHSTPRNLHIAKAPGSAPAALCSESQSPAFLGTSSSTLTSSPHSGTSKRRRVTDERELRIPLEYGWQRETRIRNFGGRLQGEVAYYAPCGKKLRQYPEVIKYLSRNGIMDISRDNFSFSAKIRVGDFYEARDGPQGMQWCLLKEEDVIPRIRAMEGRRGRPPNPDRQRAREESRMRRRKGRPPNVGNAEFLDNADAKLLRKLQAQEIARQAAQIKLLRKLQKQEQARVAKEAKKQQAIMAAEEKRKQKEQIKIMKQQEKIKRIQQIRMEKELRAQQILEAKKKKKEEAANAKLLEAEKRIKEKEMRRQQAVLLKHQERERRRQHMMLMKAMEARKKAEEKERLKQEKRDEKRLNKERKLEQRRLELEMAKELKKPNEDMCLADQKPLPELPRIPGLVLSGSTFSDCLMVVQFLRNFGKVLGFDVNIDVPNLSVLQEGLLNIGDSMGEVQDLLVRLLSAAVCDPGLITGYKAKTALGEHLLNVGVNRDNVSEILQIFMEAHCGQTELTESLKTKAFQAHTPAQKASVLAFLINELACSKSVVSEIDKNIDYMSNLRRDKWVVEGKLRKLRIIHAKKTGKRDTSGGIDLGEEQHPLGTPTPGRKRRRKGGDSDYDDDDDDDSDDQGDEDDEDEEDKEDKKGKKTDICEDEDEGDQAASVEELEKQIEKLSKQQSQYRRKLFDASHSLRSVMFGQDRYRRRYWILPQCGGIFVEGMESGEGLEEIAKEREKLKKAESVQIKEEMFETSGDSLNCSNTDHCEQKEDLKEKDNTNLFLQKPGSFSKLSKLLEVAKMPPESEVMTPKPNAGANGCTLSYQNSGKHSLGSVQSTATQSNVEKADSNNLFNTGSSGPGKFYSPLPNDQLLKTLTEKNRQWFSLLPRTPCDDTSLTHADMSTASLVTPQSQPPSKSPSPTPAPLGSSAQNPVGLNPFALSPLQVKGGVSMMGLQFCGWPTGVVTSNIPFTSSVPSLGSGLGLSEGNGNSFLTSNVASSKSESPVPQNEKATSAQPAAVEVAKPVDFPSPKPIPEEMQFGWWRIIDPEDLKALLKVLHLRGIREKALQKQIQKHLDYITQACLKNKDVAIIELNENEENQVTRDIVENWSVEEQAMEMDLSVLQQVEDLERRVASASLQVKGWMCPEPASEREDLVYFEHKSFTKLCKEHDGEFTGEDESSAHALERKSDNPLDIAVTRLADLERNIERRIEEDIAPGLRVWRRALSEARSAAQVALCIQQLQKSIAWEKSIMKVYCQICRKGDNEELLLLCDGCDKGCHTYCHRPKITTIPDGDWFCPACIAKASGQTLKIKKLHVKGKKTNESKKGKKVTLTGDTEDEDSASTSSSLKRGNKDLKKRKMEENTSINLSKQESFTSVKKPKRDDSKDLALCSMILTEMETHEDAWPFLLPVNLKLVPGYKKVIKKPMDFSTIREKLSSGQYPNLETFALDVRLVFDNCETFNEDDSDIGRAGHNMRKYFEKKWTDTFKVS
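Complex of BAZ2B and biotin-H3K14Ac (50 nM apiece) forms over 30 min at RT, then faces library compounds up to 110 uM for another 30 min; AlphaScreen beads added, 20 min dark incubation, luminescence read.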
G9a block – qHTS Assay for Inhibitors of Histone Lysine Methyltransferase G9a; Histone-lysine N-methyltransferase EHMT2 (Homo sapiens), Q96KQ7; G9a H3K9 monomethylation, AlphaScreen, 2 h; Potency, µM (doses to about 102 µM), inactives show at the highest dose activity, negative = inhibition, usual class: inhibitors; hit rate 8.8% among 350,000; AID 504332, 2011; note: % is set by controls: 0 for no effect and ±100 for the full control effect; nearly all actives have a fitted effect of over 75% in size
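Methyltransferase reactions run at room temperature for 2 h (20 nM enzyme, 500 nM biotin-H3K9 peptide, 20 uM SAM) after a 15 min compound preincubation; product detected by AlphaScreen beads and anti-H3K9me1 antibody.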
Starred values were filed as active, the others as inactive; ! = not confirmed by another sample; [ ] = dose if it differs, or a comment. Calls come from the whole dose curve; as a rule, active = well fitted curve in the direction sought with a large enough effect; inconclusive = small, poorly fitted or top-dose-only effect, or another doubt; inactive = no such curve, though single readings can be large; an effect the other way counts as inactive or inconclusive. Potency is the fitted concentration of half-maximal effect.

Screening C[C@@H]1O[C@H](C[N+](C)(C)C)C[C@H]1O returned G9a block 16µM*!.
`Cc1nn(Cc2ccccc2)c(C)c1C=C1C(=O)NC(=O)NC1=O` gave Sfp inh -28%, HP1b binding inh 25%, L3MBTL1 block -3%, JMJD2A Tudor -8%, BAZ2B inh 3% and G9a block -6%[59 µM].
Screening C=CCN1CCC23c4c5ccc(O)c4OC2/C(=N/N=C2\CCC4(O)C6Cc7ccc(O)c8c7C4(CCN6CC=C)C2O8)CCC3(O)C1C5 (centres undefined) returned Sfp inh -9% and G9a block 25µM*.
`CCCOP(=O)(OCCC)c1nc(-c2ccccc2)oc1NCc1ccccc1` gave Sfp inh -12%, HP1b binding inh 60%, L3MBTL1 block -4%, JMJD2A Tudor -5%, BAZ2B inh 5% and G9a block 28%[59 µM].
Screening CC1=CC(C)C2C(=O)N(CCC[N+](C)(C)C)C(=O)C2C1 (centres undefined) returned Sfp inh 5%, HP1b binding inh 20%, L3MBTL1 block 3%, JMJD2A Tudor -4%, BAZ2B inh -23% and G9a block inconclusive.
Screening CCOc1ccccc1-n1c(O)c(C=Nc2ccc(N(CC)CC)cc2)c(=O)[nH]c1=O returned Sfp inh -28%, HP1b binding inh -21%, L3MBTL1 block -5%, JMJD2A Tudor inconclusive, BAZ2B inh inconclusive and G9a block 50µM*.
Screening COc1ccc(CN2C(=O)NC(=O)/C(=C\c3cc(OC)c(OC)c(OC)c3)C2=O)cc1 returned Sfp inh -9%, HP1b binding inh -24%, JMJD2A Tudor 50µM*, BAZ2B inh inconclusive and G9a block inconclusive.
`CCCc1cc2c(n1CCO)C(C)C1CN(C(=O)c3ccccc3)C(C)(C(=O)OC)C21` (centres undefined) gave Sfp inh 37%.
`COCCN1C(=O)NC(=O)/C(=C\c2ccc(F)cc2)C1=O` gave Sfp inh inconclusive, HP1b binding inh 42%, L3MBTL1 block 3%, JMJD2A Tudor 0%, BAZ2B inh -13% and G9a block inconclusive.
`Fc1ccccc1CNCCc1c[nH]c2ccccc12` gave Sfp inh -12%, HP1b binding inh inconclusive, JMJD2A Tudor 45µM*, BAZ2B inh 56µM* and G9a block inconclusive.
Screening CCCCCCNc1nc(OC)nc(N2CC3CC(C2)c2cccc(=O)n2C3)n1 (centres undefined) returned Sfp inh 8%, HP1b binding inh 26%, L3MBTL1 block 1%, JMJD2A Tudor -17%, BAZ2B inh -14% and G9a block -17%.
Screening COc1ccc(N2CC(C(=O)NCc3ccco3)CC2=O)cc1 (centres undefined) returned Sfp inh inconclusive, HP1b binding inh 25%, L3MBTL1 block -8%, JMJD2A Tudor inconclusive, BAZ2B inh -13% and G9a block 18µM*.
`COc1ccc(CCCc2nnc(SCC(=O)Nc3ccc(C)c(C)c3)o2)cc1` gave Sfp inh 2%, HP1b binding inh 3%, JMJD2A Tudor inconclusive, BAZ2B inh -26% and G9a block 22µM*.
For O=C1NC(=O)N(c2ccc(Cl)cc2)C(=O)/C1=C/c1coc2ccc(O)cc2c1=O the results were Sfp inh 45µM*, HP1b binding inh -1%, L3MBTL1 block -18%, JMJD2A Tudor 100µM*, BAZ2B inh -30% and G9a block 16µM*.
